{"source": "paper PMC12136788", "binders": {"B1": {"name": "52098632_52100650_1216_3pUTR_ENSG00000128872_ENST00000249700|human|control|control (ssRNA)", "RNA": "GGGAGUUCUACAGUCCGACGAUCUACCUUCGGUCUGCUUCAACUCUCUUCUUACGAACCAGGUCAUUAUUCUUUGUGAUGGCAGCUGCCACCCUUGUUCGUGGCCCUUGCUUGGUAAACUGGUAUCCAAACUUGAGGAUCCUUCAACAGAGGAUUGAGCAUCA"}, "B2": {"name": "chr5:121736274:121736275:+_ENSMUSG00000042744_ENSMUST00000119892|mus_mus|FALSE|FALSE (ssRNA)", "RNA": "GGGAGUUCUACAGUCCGACGAUCCUGGUGAAUGCACAUGGCGCCAACAUGGUGCAGUAACUGGUUUAUGACUUCAUUUGUGCUAAUGGCCUCUUCUUUGGGCUCGGUGAUGAUAUGGCUGACACCCAGUCUCUGGCACACGUACAACAGAGGAUUGAGCAUCA"}, "B3": {"name": "chr3:128198961:128198962:-_ENSG00000179348_ENST00000341105|hu_hu|motif|central (ssRNA)", "RNA": "GGGAGUUCUACAGUCCGACGAUCACUGGACCCAAAAAGAGUUUAAAAAUAAAACAAUUAACUCAUCAGCGAGUUAAGCCGGUGCAUUUUUUUAAUAUUUUUUCUUUUGUCUCAGAGUAGGAGGCGAGGGGGUUGAAGGGUUAGCAACAGAGGAUUGAGCAUCA"}, "B4": {"name": "chr12:48362563:48362564:+_ENSG00000134291_ENST00000256686|hu_hu|hu_hu_hu_mus_False|58_78 (ssRNA)", "RNA": "GGGAGUUCUACAGUCCGACGAUCUCCGUCAAGCCCUUCGAUAGACCCUUGCGGGGGUGGUAAAAACCACUUUGUAUUUCUAAAAAAAAGAAACGCCAAAAACUUUCCAAAAAGCGGGGGUGGGGUGAGGCGGGAGGGGGAGGUCAACAGAGGAUUGAGCAUCA"}, "B5": {"name": "119691784_119693947_668_CDS_ENSG00000158290_ENST00000371322|human|control|control (ssRNA)", "RNA": "GGGAGUUCUACAGUCCGACGAUCGAGUUCUUCUAAAUUGUACUUAAUUGAAGUACUAUUCUGAAUAGCUUCCACUGCUUCUUUCAGUUUUUGCCAGGUUUCAUCUGUGUAGUUUUCUGGUAAUUUAGGCUUAUCUUUAAAGUUCAACAGAGGAUUGAGCAUCA"}, "B6": {"name": "chr2:151326667:151326668:-_ENSG00000115963_ENST00000263895|hu_hu|FALSE|FALSE (ssRNA)", "RNA": "GGGAGUUCUACAGUCCGACGAUCUUUAUUUGUCUUAUUUACACAUGCCAAGGUGGCAACGUGAAAAAUGUCUCUGACGCUAUUUUCCGACUGUAAAGCUGAGCAUUCGAUAUAAGUAGCUGCUCCAAUCUGUUUGGCCAUAUUCAACAGAGGAUUGAGCAUCA"}, "B7": {"name": "chr10:71978566:71978567:-_ENSG00000180817_ENST00000373232|hu_hu|motif|central (ssRNA)", "RNA": "GGGAGUUCUACAGUCCGACGAUCUAAAGGGUCCUUUGUAGCAAUCUCCAUUUUUGCAUUAGACCAGCGUGGUACUUCAACGGCCAUGUGAAACACAUCCUUAUCUGCAUAAAUUGGAAUAUCAUGAAAUGGAGAUAUAUAUUGCAACAGAGGAUUGAGCAUCA"}, "B8": {"name": "23376367_23376487_1679_3pUTR_ENSMUSG00000026158_ENSMUST00000027343|mouse|control|control (ssRNA)", "RNA": "GGGAGUUCUACAGUCCGACGAUCAUUUGAAAACACAUCCUAAAUGUAUUCUUUUAUUGGAUCUGGUCUUAAAACUUCUUAUUUAAUGUCCAAUUCAUUGUGAUCCAAAAUAAAAAGGCUUACAGCAAAAGUCACAGGUGGCCACAACAGAGGAUUGAGCAUCA"}, "B9": {"name": "chr17:55760890:55760891:+_ENSG00000153944_ENST00000284073|hu_mus|FALSE|FALSE (ssRNA)", "RNA": "GGGAGUUCUACAGUCCGACGAUCCAAUUUCAUAUGCAAUAUAAUACAGAAAGCAUGGCUGACCUUCAAUUUUAAAAAAAAAUGUAGUAAACUAUAUUGCUUUAUUCUUGAAGAUGCUGCUGCGGUGGGUGGAUGGCAGAGCGACAACAGAGGAUUGAGCAUCA"}, "B10": {"name": "chr14:105235747:105235748:-_ENSG00000142208_ENST00000407796|hu_hu|FALSE|FALSE (ssRNA)", "RNA": "GGGAGUUCUACAGUCCGACGAUCACUUUUAUUGAAGAAUUUGGAGGGAAGGUUCCAUAUUAUAUUAUAAUAGUAAAAAUACUAAAGUUGAAUGUUGUAAAAAAACGCCGUGGUGCAGCGGCAGCGGCAGCGUCUGGCCAGGAGCAACAGAGGAUUGAGCAUCA"}, "B11": {"name": "chr2:129025431:129025432:+_ENSMUSG00000027397_ENSMUST00000028880|mus_mus|motif|central (ssRNA)", "RNA": "GGGAGUUCUACAGUCCGACGAUCUUGCCACAGUAGAUUCCAUUCUCUAGUGUAGUGGUUCUUUAAAUAAUAAGAGAAUUACGGAGCGGCUUUUGAGAUGUGUAAACGGAAUGAGGUAUCAAAAUGCUAUAAUAAAUAGUAUAUCAACAGAGGAUUGAGCAUCA"}, "B12": {"name": "chr14:21319500:21319501:-_ENSMUSG00000021816_ENSMUST00000161445|mus_hu|motif|central (ssRNA)", "RNA": "GGGAGUUCUACAGUCCGACGAUCGAGUUGUAUUCCAGGGCAUGAGGGAAGCAGGCCACCAAAGUAAAGGGAAAUACCAAACGGCAGUGGCAAUCAAUACAGGUCAAUAAUUGUGAAAAAUUAGCACAUGGUUCCAUUUAGUUUCAACAGAGGAUUGAGCAUCA"}, "B13": {"name": "chr14:105235747:105235748:-_ENSG00000142208_ENST00000407796|hu_hu|motif|central (ssRNA)", "RNA": "B10 RNA with U82G, A83G"}, "B14": {"name": "chr14:105235747:105235748:-_ENSG00000142208_ENST00000407796|hu_mus|FALSE|FALSE (ssRNA)", "RNA": "GGGAGUUCUACAGUCCGACGAUCGAAAAGCAAUUUUUAUUGAAUUUGGAGGGACAGUUUCUUAUUAUAAUAGUAAAAAUGCUGAAGCUGAAUGUUGUAAAAAACGACAUGGUGCAGCAAUGGCCAGCGUCUGGCCGGGAGGGGCAACAGAGGAUUGAGCAUCA"}}, "note": "Where a chain is given by its changes, count along the chain named. Whole data set: some 24,000 sequences, median “enrichment r” near 0.99, cut for the highest 2% near 3.7. The list comes from a sample in which the highest values are over-represented; it also holds similar and randomly drawn sequences."}
{"biological_target": "T1, UNK ZnF1-3 (human, UniProt Q9C0B0 31-174)", "T1 sequence": "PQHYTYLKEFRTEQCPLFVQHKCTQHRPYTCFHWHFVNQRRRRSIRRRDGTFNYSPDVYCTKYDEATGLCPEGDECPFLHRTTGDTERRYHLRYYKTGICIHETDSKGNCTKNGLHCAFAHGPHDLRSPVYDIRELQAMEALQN", "experiment": "nsRBNS (natural sequence RNA bind-n-seq); RBNS binding buffer (assumed for nsRBNS): 25 mM Tris pH 7.5, 150 mM KCl, 3 mM MgCl2, 0.01% Triton X-100, 500 ug/ml BSA, 20 U/ml SUPERase-In, 4 C; UNK is unkempt and MSI1 is Musashi-1; names of the RNAs are library labels; protein concentration not given here; high values mean tight binding", "units": {"binding signal": "enrichment R"}}
{"binder": "B1", "binding signal": 0.553}
{"binder": "B2", "binding signal": 0.813}
{"binder": "B3", "binding signal": 1.54}
{"binder": "B4", "binding signal": 3.57}
{"binder": "B5", "binding signal": 0.363}
{"binder": "B6", "binding signal": 0.818}
{"binder": "B7", "binding signal": 0.593}
{"binder": "B8", "binding signal": 0.637}
{"binder": "B9", "binding signal": 1.14}
{"binder": "B10", "binding signal": 7.85}
{"binder": "B11", "binding signal": 1.26}
{"binder": "B12", "binding signal": 2.39}
{"binder": "B13", "binding signal": 5.41}
{"binder": "B14", "binding signal": 4.04}
